Source: PubChem (National Center for Advancing Translational Sciences (NCATS))
TGFb inhibitor – inhibitors of TGF-b signaling. Potency, µM (doses to about 46.1 µM), hits mostly inhibitors. HepG2 CAGA-GFP TGF-b/SMAD3 reporter, GFP fluorescence, 18 h; TGF-beta stimulated, 500 pg/mL final. 1.2% of 410,000 active; also: nearly all actives have a fitted effect of over 65% in size
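Using HEPG2 CAGA-GFP reporter cells at 1000 cells/well, we pinned test compounds, stimulated with recombinant TGF-beta (500 pg/mL final) and measured total well GFP after 18 h.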
HepG2 tox – HepG2 cytotoxicity, counter-screen for TGF-b inhibitors. HepG2 CAGA-GFP viability, ATP luminescence, 18 h. Potency, µM (titrated, usually from 46.1 µM), actives largely listed as cytotoxic. 0.76% of 410,000 active
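CellTiter-Glo luminescence gave cytotoxicity after 18 hours at 37 degrees C. The cells were HepG2 CAGA-GFP in 1% FBS DMEM, stimulated with 500 pg/mL TGF-beta after compound addition. %Activity was normalised to no-cell wells (complete cell-killing) and DMSO (no toxicity), and curves were fitted and classified.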
DT40 TDP1 CPT – growth inhibition of DT40 Tdp1-/-;hTDP1 cells with camptothecin (screen for TDP1 inhibitors). chicken DT40 Tdp1-/-;hTDP1 cells + 20 nM CPT, ATP luminescence, 48 h. Potency, µM (top dose mostly 46.2 µM), most hits filed as inhibitors. 12% of 420,000 active. AID 686979; also: nearly all actives have a fitted effect of over 55% in size
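Cell growth measured by CellTiter-Glo luminescence after a minimum 48 h, 37 C compound exposure with 20 nM CPT in Tdp1-knockout DT40 cells stably expressing hTDP1, seeded 400/well; qHTS titration format.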
ATXN viability – viability counter-screen for ATXN expression inhibitors | S2 cells (HEK-293 line with an ATXN2-luciferase reporter) viability, CellTiter-Fluor protease fluorescence, 24 h | Potency, µM (series often up to 56.7 µM), most hits filed as cytotoxic | 0.49% of 400,000 active | AID 651635; also: nearly all actives have a fitted effect of over 40% in size
TDP1 cell noCPT – qHTS for Inhibitors of human tyrosyl-DNA phosphodiesterase 1 (TDP1): qHTS in cells in absence of CPT | DT40 Tdp1-/- hTDP1 cells, no CPT, ATP luminescence, 48 h | Potency, µM (top dose mostly 46.2 µM), most hits filed as inhibitors | 15% of 420,000 active | AID 686978, 2013; also: nearly all actives have a fitted effect of over 55% in size
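Readout: luminescence from CellTiter-Glo after 30 min in the dark at RT. Cells: DT40 Tdp1-/- with stable hTDP1, 400/well. Exposure: compounds alone, ≥48 hr, 37 °C.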
ATXN2 expr inh – ATXN2 expression inhibition. HEK-293 ATXN2-luciferase reporter, luminescence, 24 h. Potency, µM (doses to about 57 µM), actives largely listed as inhibitors. 0.72% of 360,000 active; also: nearly all actives have a fitted effect of over 55% in size
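ATXN2-luciferase reporter cells (luciferase flanked by upstream and downstream ATXN2 gene portions) were treated 24 h at 37 °C with compounds at up to 57 uM. SteadyGlo luminescence gave expression; GF-AFC fluorescence gave viability.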
Numbers stand for hits; i = inactive; ? = inconclusive; nt = no result shown; ! = not confirmed by another sample; [ ] = remark or other dose. Compounds with a hit are over-represented: about 17% of the library has one in this group of screens. Calls follow the shape of the dose curve; as a rule, active = well fitted curve in the direction sought with a large enough effect; inconclusive = small, poorly fitted or top-dose-only effect, or another doubt; inactive = no such curve, though single readings can be large; an effect the other way counts as inactive or inconclusive.

SMILES	TGFb inhibitor	HepG2 tox	DT40 TDP1 CPT	ATXN viability	TDP1 cell noCPT	ATXN2 expr inh
C=CCSc1nnc(NC(=O)CCNC(=O)c2ccccc2Cl)s1	i	i	i	i	i	nt
Cc1c(C(=O)NCc2ccccc2Cl)cccc1-n1cnc2cccnc21	i	i	18µM	nt	23µM	nt
O=C(CCCOc1ccc(Cl)cc1Cl)Nc1ccncc1	i	i	?	i	?	i
N#Cc1ccccc1S(=O)(=O)N1CCN(CC(O)COc2ccccc2F)CC1 (centres undefined)	i	i	i	i	i	i
O=C(NCc1nnc(SCC(=O)N2CCCC2)o1)c1c(F)cccc1F	i	i	i	i	i	i
CC1=C(/C=C/C(C)=C/C=C/C(C)=C\C(=O)O)C(C)(C)CCC1	i	i	?	i	23.1µM!	i
O=C(Nc1ccc2oc(-c3ccccc3)nc2c1)c1cccnc1	i	i	i	i	i	i
O=[N+]([O-])c1cc([N+](=O)[O-])c(Oc2ccccc2F)cc1NN1CCCCC1	i	i	?	i	i	i
CCC1C(=O)NCCN1Cc1ccc2c(c1)CN(Cc1ccc3c(c1)OCCO3)CCO2 (centres undefined)	nt	nt	?	i	i	nt
CCN(CC)C(=O)c1ccc2c3c(cccc13)C(=O)N(CCc1ccc(OC)c(OC)c1)C2=O	i	i	8.2µM	nt	8.2µM	?
O=C(c1cc(F)c(F)c(F)c1F)N1CCN(Cc2ccc3c(c2)OCO3)CC1	i	i	?	i	i	i
O=C(CN1CCN(c2cccc(C(F)(F)F)c2)CC1)N(C1CCCC1)C1CCS(=O)(=O)C1 (centres undefined)	i	i	?	i	?	i
CO[C@@H]1CN(C)C(=O)c2cc(NC(=O)Nc3ccc4c(c3)OCO4)ccc2OC[C@@H](C)N(C)C[C@H]1C	nt	nt	i	nt	i	nt
Cc1ccc(N2CC(C(=O)NCc3n[nH]c(=O)c4ccccc34)CC2=O)cc1 (centres undefined)	i	i	i	i	i	i
O=C(CN1CCN(Cc2ccc(F)cc2)C1=O)NCc1ccccc1	i	i	i	i	i	i
O=C(CCl)N1c2ccccc2Sc2ccc3ccccc3c21	14µM	11µM	3.7µM	?	2.3µM	nt
CCOc1cc(CN2CCC(n3nccc3NC(=O)C3CC3)CC2)ccc1O	i	i	i	i	i	nt
COc1ccc2[nH]cc(CCNc3cc(-c4ccccc4OC)ncn3)c2c1	nt	nt	16.4µM	nt	?	nt
Cc1ccccc1-n1c(C)cc(/C=N/Nc2ccc([N+](=O)[O-])cn2)c1C	i	i	26µM	i	?	i
CC(C)(C)NC[C@H](O)COc1cccc2c1CCCC2=O	i	i	i	i	i	i
CCN1CCN(CNC(=O)c2cnccn2)CC1	i	i	18µM	i	i	i
O=C(Nc1ccc(F)c(Cl)c1)C1Cc2c(-c3ccc4c(c3)OCO4)ccnc2O1 (centres undefined)	?	i	?	?	?	?
Cc1ccc(C(=O)CSc2nnc(-c3ccccc3)n2-c2ccccc2)o1	i	i	11µM	i	10µM	i
CCCCCC(=O)N1C[C@@H](O)[C@H](n2cc(-c3ccc(F)cc3)nn2)C[C@@H]1c1ccccc1	i	i	23µM	i	10µM	i
O=C(O)C1CC2C3CC(C(=O)O)C(C3)C2C1 (centres undefined)	i	i	i	i	i	i
SMILES	TGFb inhibitor	HepG2 tox	DT40 TDP1 CPT	ATXN viability	TDP1 cell noCPT	ATXN2 expr inh
Cc1ccc(CN(CC(O)COc2cccc3[nH]cc(C)c23)C(C)(C)C)cc1 (centres undefined)	?	13µM	21µM	?	?	nt
O=C(NCC(c1ccco1)N1CCc2ccccc21)c1ccccc1Cl (centres undefined)	i	i	?	i	?	i
CC(C)CC1NC(=O)c2cc3ccccc3cc2-n2c1nc1ccc(Cl)cc1c2=O (centres undefined)	i	i	?	i	?	i
COc1ccc(Br)cc1CNC(=O)CN1C(=O)c2cccnc2Oc2ccc(C)cc21	?	i	?	nt	12µM	nt
CS(=O)(=O)c1ccc(C(=O)OCC(=O)NC(=O)NC2CCCCC2)cc1[N+](=O)[O-]	4.5µM	6.3µM	2.8µM	nt	4.5µM	nt
CCc1ccc(N2CC(C(=O)Nc3ccccc3F)CC2=O)cc1 (centres undefined)	i	i	i	i	i	i
CC(C(=O)Nc1ccccc1-c1ccccc1)N1CCN(C(=O)c2ccccc2)CC1 (centres undefined)	i	i	?	i	25.9µM	i
O=C(Cc1ccc([N+](=O)[O-])cc1)N/N=C/c1ccc([N+](=O)[O-])o1	15.8µM	i	10.3µM	i	9.2µM	nt
COC(=O)c1ccc(NC(=O)C2CCN(C(=O)c3cc(OC)c(OC)c(OC)c3)CC2)cc1	i	i	?	i	?	i
COc1cccc(CN(C)C(=O)c2ccc(S(=O)(=O)Nc3cccc(C)c3C)cc2)c1OC	i	i	18µM	?	18µM	nt
c1ccc(Cc2nnc(Sc3ccccc3)c3ccccc23)cc1	?	20µM	?	i	?	i
N#Cc1ccc(N=c2ssnc2Cl)cc1	?	i	5.17µM	?	7.31µM	?
CC(C)(C)NC(=O)CON=C1c2ccccc2-c2ccccc21	?	i	23µM	?	23µM	i
NC(=NCCc1ccccc1)NS(=O)(=O)c1ccccc1F	i	i	i	i	i	nt
O=C(Nc1ccc2nc(SCC(=O)N3CCOCC3)sc2c1)c1ccc(F)cc1	i	i	16µM	nt	12µM	nt
COc1ccc(Br)cc1C(=O)Nc1ccc(NC(=O)c2ccco2)cc1	i	i	i	i	i	i
COc1cc(C2C(C#N)=C(N)N(N(C)C)C3=C2C(=O)CCC3)cc(OC)c1OC (centres undefined)	i	i	i	i	i	i
O=C(O)c1cccc(N/N=C(\N=Nc2ccccc2)c2ccccc2)c1	i	i	?	?	i	?
Cc1ccccc1CN1CCN(c2ccc(S(=O)(=O)N3CCCC3)cn2)CC1	i	i	?	i	?	i
CC(=O)c1cc(F)c(N2CCOCC2)cc1C	i	i	i	i	i	i
Cc1ccc(CNC(=O)CS(=O)(=O)Cc2nc(-c3ccccc3C)oc2C)cc1	?	i	?	i	16µM	i
